Results taken from PubChem BioAssay AID686979 (National Center for Advancing Translational Sciences (NCATS), 2013).
Out of some 420,000 compounds screened, about 50,000 (12%) were called active. Another 26% or so got no clear call; they are omitted. The list comes from a sample in which actives are over-represented; it also holds similar structures and randomly drawn compounds. Unmarked numbers belong to inactive results. Calls follow the shape of the dose curve; as a rule, active = well fitted inhibition curve with a large enough effect; inconclusive = small, poorly fitted or top-dose-only effect; inactive = flat fitted curve, though single readings scatter. *1 amine or outer side, *2 acyl side, *3 side chain or, on linkers, in order; H or OH if unused. Where a SMILES comes first, the peptide text is derived from it. Bridges are numbered along the chain shown (N, C = ends). [ ]: non-standard residue; d: D form. The star is where a group is joined. X12 = NC1=N[C@@H]([C@H](N[*:1])C(=O)[*:2])C[C@H](O)N1; ΔAla(Z-3-ureido) = NC(=O)N/C=C(\N)C(=O)O; β3hOrn = NCCC[C@H](N)CC(=O)*; Dap = NC[C@H](N)C(=O)O

Test: qHTS for Inhibitors of human tyrosyl-DNA phosphodiesterase 1 (TDP1): qHTS in cells in presence of CPT; also: nearly all actives have a fitted effect of over 55% in size
Settings: chicken DT40 Tdp1-/-;hTDP1 cells + 20 nM CPT, ATP luminescence, 48 h; series mostly up to 46.2 µM; activity change, negative = growth inhibition: at the top concentration
How it was run: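 Chicken DT40 Tdp1-/- cells complemented with human TDP1, 400 cells/well, exposed to compounds plus 20 nM camptothecin for at least 48 h at 37 C; viability read as ATP content by CellTiter-Glo luminescence.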
% is scaled to controls: 0 for no effect and ±100 for the full control effect; potency is read from the fitted curve at half-maximal effect.

Structure (SMILES)	activity change, negative = growth inhibition	Potency
COc1ccc(NC(=O)CN(C)CC(=O)Nc2cccc(C(F)(F)F)c2)cc1	-4%	
CCOc1ccc(C(=O)NC(=S)Nc2ccc(N3CCOCC3)c(Cl)c2)cc1[N+](=O)[O-]		0.146 µM (active)
CC(C)(C)c1cc(C(=O)N/N=C/c2ccc([N+](=O)[O-])s2)n[nH]1		9.2 µM (active)
Clc1ccc(Cn2ncc3c(NCc4cccnc4)ncnc32)cc1		20.6 µM (active)
Cc1ccc(N(C(=O)c2snc(C(N)=O)c2N)C(C(=O)NCC2CCCO2)c2c[nH]c3ccccc23)cc1 (stereo not drawn)		4.61 µM (active)
Cc1cc(C)c(NC(=O)CN2CCOCCOCCOCCOCC2)c(C)c1	4.44%	
Cc1ccnc(NC(=O)c2ccco2)n1	-29.5%	
CC(=O)Nc1ccc(/C=N/Nc2ccc(C(=O)c3c(C)cc4ccccn34)cc2[N+](=O)[O-])cc1		18.4 µM (active)
c1ccc2c(c1)CCc1snnc1-2	3.17%	
O=C(Nc1ccc(S(=O)(=O)Nc2ncccn2)cc1)C12CC3CC(CC(C3)C1)C2	10.4%	
CCC1(CC)NC(=O)N(CC(=O)OCC(=O)Nc2ccc(C(F)(F)F)cc2)C1=O	-5.2%	
COc1ccc(C(c2nnnn2Cc2cccs2)N2CCN(c3ccccc3)CC2)cc1OC (stereo not drawn)	2.77%	
Cc1c(C)n2c(SCC(=O)N3CCCC3)nnc2[nH]c1=O	-2.74%	
NCCC[C@H](N)CC(=O)N[C@H]1CNC(=O)[C@H]([C@H]2C[C@H](O)NC(N)=N2)NC(=O)/C(=C/NC(N)=O)NC(=O)[C@H](CO)NC(=O)[C@H](CO)NC1=O (β3hOrn-[Dap]SS[ΔAla(Z-3-ureido)][X12]; lactam 1-C)	-9.6%	
CNC(=S)N/N=C/c1ccc(N2CCOCC2)s1		4.61 µM (active)
CCC1CCCCN1C(=S)NC(=O)c1ccco1 (stereo not drawn)	0.583%	
CCOC(=O)Nc1ccccc1N1C(=O)c2ccccc2C1=O	-2.91%	
COC(=O)C1(C)CC1(c1ccccc1)c1ccccc1 (stereo not drawn)	-29.8%	
O=C(c1cccnc1)N1CCN(S(=O)(=O)c2cccs2)CC1	-5.05%	
CN(C)CCn1c2c(c(SCC(=O)Nc3ccccc3C(F)(F)F)nc1=O)CCCC2	-2.77%	
Cc1cccc(NC(=O)COC(=O)CCc2ccccc2)c1C	-6.21%	
Cc1ccc(-c2cc(=O)c3ccc(F)cc3[nH]2)cc1		18.4 µM (active)
C=CCc1c(C)nc2cc(-c3ccccc3)[nH]n2c1=O	-22.6%	

Structure (SMILES)	activity change, negative = growth inhibition	Potency
COc1ccc(CCNC(=O)c2ccccc2-c2ccccc2C(=O)O)cc1OC	31.5%	
CCC(C(=O)Nc1cccc(-c2nc3cccnc3s2)c1C)c1ccccc1 (stereo not drawn)		20.6 µM (active)
CCOC(=O)c1cnc(-c2ccccc2)nc1Oc1ccc(C)cc1	-22.3%	
COc1cccc(NC(=O)N(C)C[C@@H]2Oc3ncc(Br)cc3C(=O)N([C@@H](C)CO)C[C@H]2C)c1	-4.55%	
Cc1cccc2cc(CN(Cc3cccs3)C(c3nnnn3C3CCCC3)C(C)C)c(=O)[nH]c12 (stereo not drawn)	-77.9%	
CCCNC(=O)c1ccc(Cn2c(SCC(N)=O)nc3ccccc3c2=O)cc1	-1.4%	
O=C(NCc1cccs1)c1ccc(CS(=O)Cc2ccccc2Cl)o1 (stereo not drawn)	-4.56%	
CCOc1cc(C=NNC(=O)CCCC(=O)NN=Cc2ccc(O)c(OCC)c2)ccc1O	12.7%	
CCOC(=O)C[C@H]1c2ccc(C(F)(F)F)cc2S(=O)(=O)N1c1ccccc1	-27.7%	
Cc1ccc(CC2CC(=O)N(c3cc(C)ccc3C)C2=O)cc1 (stereo not drawn)	2.68%	
CCc1cccc(NC(=O)c2cc(-c3ccccc3)n[nH]2)c1	-27.1%	
Cc1ccc(N=Nc2c(C)[nH]n(-c3ccccc3)c2=O)cc1	-17.8%	
Cc1cc(C)cc(OCC(=O)Nc2nc(-c3ccc(F)cc3)ns2)c1	-26.5%	
Cc1ccc(-n2c(C)cc(C(=O)CSc3nnc4ccccn34)c2C)cc1		23.1 µM (active)
OCCn1c(-c2ccccc2)csc1=Nc1ccccc1		25.9 µM (active)
CN(C)C(=O)c1nc2ccc(Cl)cn2c1CN1CCN(c2ncccn2)CC1	-7.94%	
CC(=O)NC1CCN(CC(=O)Nc2nccs2)CC1	13.2%	
CCn1c(=O)c2cc(C(=O)Nc3cccc(C(C)=O)c3)sc2c2ccccc21	-18.9%	
COC(=O)Cc1ccc(NC(=S)NCc2ccccc2)cc1	-1.18%	
CCCN(C(=O)COC(=O)CNS(=O)(=O)c1ccc(NC(C)=O)cc1)C1CCS(=O)(=O)C1 (stereo not drawn)	1.6%	
CC(C)c1ccc(NC(=O)c2ccc3c(O)c(S(=O)(=O)c4ccccc4)c(=O)[nH]c3c2)cc1	7.95%	
O=C(NCCCN1CCOCC1)c1ccc(N2CCCC2)c([N+](=O)[O-])c1	13.4%	
Cc1cc(C(=O)Nc2ccccc2N2CCOCC2)c2ccccc2n1	-11.9%	

Structure (SMILES)	activity change, negative = growth inhibition	Potency
Cc1ccc(NS(=O)(=O)c2cccs2)cc1S(=O)(=O)N1CCCCCC1	-19.3%	
COCc1cc(C)n(CC(=O)NCC2CCCO2)c(=O)c1C#N (stereo not drawn)	-0.925%	
CCS(=O)(=O)N1Cc2ccccc2CC1C(=O)Nc1ccc(OC)cc1OC (stereo not drawn)	-16.2%	
O=C1/C(=C\c2ccc(O)cc2)CCC1CNc1ccc(Cl)cc1 (stereo not drawn)		4.61 µM (active)
COc1cc(C(=O)NCC(=O)N2CC=C(c3ccccc3)CC2)cc(OC)c1OC		16.4 µM (active)
COc1cc(C2C(C(=O)c3sc(C)nc3C)=C(O)C(=O)N2CCN(C)C)cc(OC)c1OC (stereo not drawn)	17.6%	
CC(C)CN(C(=O)CSc1ncnc2sccc12)C1CCS(=O)(=O)C1 (stereo not drawn)	-4.09%	
O=C(NC1CC(=O)N(c2ccc(F)cc2)C1)c1cccs1 (stereo not drawn)	-7.52%	
CC(C)(C)c1ccc(NC(=O)COC(=O)CCc2nc3ccccc3c(=O)[nH]2)cc1	-11.3%	
Cc1cc(NC(=O)c2cc3ccccc3o2)no1	3.53%	
Cc1cc(Oc2ccccc2)nc(N2CCOCC2)n1	-11.7%	
CC(=O)N1c2ccc(S(=O)(=O)N3CCC(C(=O)NCc4ccc(F)cc4)CC3)cc2CC1C (stereo not drawn)	-26.5%	
CCN(CC(=O)Nc1cc(Cl)ccc1C)C(=O)Cn1c(=O)cnc2ccccc21	18.2%	
Cc1nc2ccccc2c2oc(C(=O)NCCCN3CCC(C)CC3)cc12	-23.5%	
O=C(O)c1ccc2c(c1)C(=O)N(c1ccc(/C=C/C(=O)c3ccccc3)cc1)C2=O	11.4%	
CNc1cncc(-c2ccc(NS(C)(=O)=O)cc2)n1		2.91 µM (active)
COc1ccc(-n2ccn(CC(=O)Nc3ccc(C)c(C)c3)c(=O)c2=O)cc1OC	-3.68%	
COc1ccc(-c2csc(Cc3nc(O)cs3)n2)cc1		18.4 µM (active)
COc1ccc(-c2csc(-c3cccs3)n2)cc1OC	-22.2%	
N#CCC(=O)N/N=C/c1ccc(SCC(=O)Nc2ccccc2)o1	-23.9%	
Cc1ccccc1Nc1nc(N)nc(CSc2nnc3ccccn23)n1	0.37%	
CC(CN1CCCCC1)c1ccccc1 (stereo not drawn)	2.22%	
